SARS PLpro yeast – inhibitors of SARS-CoV papain-like protease in yeast; S. cerevisiae expressing SARS-CoV PLpro, growth rescue; Potency, µM (top dose mostly 32.9 µM), inactives show top-dose activity, positive = growth rescue, actives largely listed as activators; actives 0.19% (n = 330,000); AID 485353; calls by dose curve; also: 0% is about no effect; nearly all actives have a fitted effect of over 55% in size
Pf growth 48h – P. falciparum growth inhibition at 48 hours (one generation) | P. falciparum luciferase growth in erythrocytes, 48 h | Potency, µM (titrated, usually from 28.7 µM), for inactives: at the highest dose activity change, negative = inhibition, usual class: inhibitors | actives 5.9% (n = 310,000); also: % is scaled to controls: 0 for no effect and ±100 for the full control effect
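Growth was read as firefly luciferase luminescence after a 48 h, 37 C, 5% CO2 exposure of compounds to reporter-bearing P. falciparum cultures (0.1% parasitemia, 2% hematocrit final) in Albumax-supplemented RPMI 1640.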
Pf growth 96h – inhibits malaria parasite growth, 96 h. P. falciparum luciferase reporter growth, 96 h. Potency, µM (titrated, usually from 28.7 µM), for the others: at the highest dose activity change, negative = inhibition, actives largely listed as inhibitors. actives 6.9% (n = 320,000); also: % is scaled to controls: 0 for no effect and ±100 for the full control effect
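Delayed-death screen, second-generation endpoint: infected erythrocytes, 2% hematocrit, 0.05% parasitemia final; 96 hours at 37 C, 5% CO2; luciferase detection reagent; luminescence decrease equals reduced growth.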
NS1 function inh – influenza NS1 inhibition; Potency, µM (series often up to 46.1 µM), for inactives: top-dose activity, positive = more growth; actives 0.4% (n = 270,000); calls by dose curve; also: actives are rising curves; nearly all actives have a fitted effect of over 50% in size
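Recovery from NS1-induced slow growth read by OD600 in budding yeast switched to galactose assay medium (pH 6.0, -URA) at 1:100 dilution. Compound 23 nl per well; the matching strain lacking NS1 serves as control.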
* marks the source's active call; other numbers are inactive results; i = inactive; ? = inconclusive; . = not tested or not shown; ! = not confirmed by another sample; [ ] = another dose, or the depositor's remark. Sampled rows, rich in hits. Any-hit rate of the full collection: about 10%. Unless noted, calls follow the shape of the dose curve; as a rule, active = well fitted inhibition curve with a large enough effect; inconclusive = small, poorly fitted or top-dose-only effect, or another doubt; inactive = no such curve, though single readings can be large or run the other way. Potency is read from the fitted curve at half-maximal effect.

SMILES | SARS PLpro yeast | Pf growth 48h | Pf growth 96h | NS1 function inh
O=c1cc(C(F)(F)F)nc(SC/C=C/c2ccccc2)[nH]1 | -7.9% | 16.9% | 14.4% | -42.2%
S=C(NCc1ccco1)Nc1cc(-c2ccccc2)[nH]n1 | -5.1% | 24.8% | 29.7% | -42.4%
O=C(CC(=O)Nc1cc(Cl)ccc1Cl)Nc1cc(Cl)ccc1Cl | -0.1% | . | ? | 9.0%
C=CCN(CC=C)C(=O)CN1C(=O)NC(c2ccccc2)(c2ccccc2)C1=O | 3.2% | 0.0% | -5.7% | -2.6%
Cc1ccccc1OCC(=O)NCCCNC(=O)c1cccnc1 | -3.3% | -0.5% | -19.0% | 2.4%
Cc1noc(C)c1COc1cccc(C(=O)Nc2ccccc2N2CCOCC2)c1 | 6.3% | ? | 13.1µM* | 11.0%
CCOC(=O)[C@H]1[C@H]2COc3ccc(Br)cc3[C@@H]2N2C(=O)c3cc(Br)ccc3NC(=O)[C@@]12C | -9.5% | ? | 8.28µM* | .
ON(CCc1ccccn1)Cc1ccccc1 | . | . | . | -1.7%
CN=c1scc(C)n1/N=C/c1cc(Br)c(O)c(Br)c1 | -6.2% | 4.8% | 16.7% | .
O=S(=O)(c1ccc(Cl)cc1)N1CCN(C(=S)Nc2ccc(F)c(Cl)c2)CC1 | -3.2% | 0.657µM* | 0.5% | 4.8%
Cc1cc2c(C(C)C)c(O)c(O)c(C=O)c2c(O)c1-c1c(C)cc2c(C(C)C)c(O)c(O)c(C=O)c2c1O | 10µM* | 13.1µM* | 5.22µM* | 0.355µM*!
COc1ccc(N2CCN(C(=O)c3cc(S(=O)(=O)N4CCCCCC4)ccc3OC)CC2)cc1 | 1.7% | 11.7µM* | ? | .
CCC/C(C(=O)NCCO)=C1/c2ccccc2C(=O)N1c1ccccc1 | -6.3% | . | . | .
CC(C)(C)NC(=S)N/N=C\c1ccc(-c2ccc([N+](=O)[O-])cc2)o1 | -0.9% | ? | 3.7µM* | 6.2%
CNC(=S)N/N=C/c1ccc(-c2ccc(Cl)c([N+](=O)[O-])c2)o1 | -1.2% | ? | -26.5% | 1.1%
Cc1onc(-c2ccccc2Cl)c1C(=O)NC(=S)NCCc1ccccc1 | -12.9% | -19.6% | 32.7% | 24.3%
CC1CCc2c(sc(NC(=O)c3cccn3C)c2C(N)=O)C1 (stereo unspecified) | -20.4% | . | . | .
CC1CCN(C(C(=O)NC2CCCCC2)c2cc3c(cc2[N+](=O)[O-])OCO3)CC1 (stereo unspecified) | -42.2% | 9.28µM* | 51.4% | -16.4%
CN(CC(=O)NCCc1ccc(S(N)(=O)=O)cc1)Cc1ccc(Cl)cc1Cl | 4.2% | -11.6% | -7.6% | 7.9%
O=C(c1ccccc1)C(O)C(c1ccccc1)N1CCOCC1 (stereo unspecified) | -0.3% | -0.2% | 32.3% | -2.1%
Cc1ccc(-c2cc(C(=O)Nc3cnn(C45CC6CC(CC(C6)C4)C5)c3)no2)cc1 | 4.1% | ? | -7.3% | 4.0%
COc1cccc(N2CCN(CC(=O)NC(=O)NC3CCCCC3)CC2)c1 | 3.9% | -0.4% | 38.2% | .
COCCCNC(=O)C(C#N)c1nc2ccccc2nc1N1CCCC1 (stereo unspecified) | 5.2% | 8.28µM* | 7.38µM* | 3.0%
Cc1ccc(S(=O)(=O)N[C@H](C(=O)OCC(=O)N2N=C(c3ccc(Cl)cc3)CC2c2ccco2)C(C)C)cc1 (stereo partly specified) | 16.9% | 10.4µM* | ? | 29.6%
O=C(NC(=S)Nc1nc(-c2ccccc2)cs1)c1cccnc1 | -1.8% | -23.0% | 11.7µM* | .
SMILES | SARS PLpro yeast | Pf growth 48h | Pf growth 96h | NS1 function inh
COc1ccc(NC(=O)CSc2n[nH]c(=O)n2C2CC2)cc1OC | -2.0% | -12.8% | -20.4% | .
CCOC(=O)c1sc2nc(SCC(=O)N(CC)CC)n(CCCN3CCCC3=O)c(=O)c2c1C | 4.1% | 2.08µM* | -92.4% | .
CCC(CC)C(=O)N1CC(=O)Nc2ccc(C)cc2C1c1ccccc1 (stereo unspecified) | 1.5% | ? | ? | 2.8%
COc1ccc(CNc2ncnc3c2[nH]c2ccccc23)cc1 | -3.8% | 2.33µM* | 1.65µM* | -45.1%
CCCC(=O)N1CC(=O)Nc2ccc(C)cc2C1c1ccccc1 (stereo unspecified) | 2.7% | -29.7% | 7.38µM* | 0.6%
Cc1ccc(C(=O)N/C(=C\c2ccco2)C(=O)NCCCn2ccnc2)cc1 | -3.1% | 40.5% | 9.28µM* | 4.2%
O=C(O)c1ccccc1Nc1ccccc1C(=O)O | 3.4% | -5.1% | 25.3% | ?
Cc1cc(C)c(S(=O)(=O)N2CCN(C(=O)C3COc4ccccc4O3)CC2)c(C)c1 (stereo unspecified) | 1.9% | ? | 0.2% | .
CSc1nc(N)c(N=Nc2ccc([As](=O)(O)O)cc2)c(=O)[nH]1 | 0.6% | 2.62µM* | ? | 2.6%
Cn1c(CNc2nc3ccccc3n2CCN2CCCCC2)nc2ccccc21 | -2.1% | 11.7µM* | 2.62µM* | -3.5%
Cc1cc(OCc2cc(C(=O)NCCN3CCCCC3CO)no2)cc(C)c1Cl (stereo unspecified) | 1.7% | 7.5% | ? | 4.3%
C=C(C(=O)c1ccccc1)C(c1ccccc1)C(C)C(=O)c1ccccc1 (stereo unspecified) | -3.0% | ? | 11.7µM* | -1.5%
CC1CC(C)CN(C(=O)CCNS(=O)(=O)c2ccc3c(c2)CCC(=O)N3)C1 (stereo unspecified) | 2.8% | 5.9% | ? | -11.9%
Cc1ccc(-n2nnnc2SC(C(=O)c2c[nH]c3ccccc23)c2ccccc2)cc1 (stereo unspecified) | -22.9% | ? | 1.47µM* | 27.4%
CN1C(=O)NC(c2ccccc2[N+](=O)[O-])C2=C1CCCC2=O (stereo unspecified) | 0.0% | -2.4%[0.00184 µM] | 9.28µM* | 7.2%
COc1ccc(C2OC(=O)CC2C(=O)NCc2ccc(C)cc2)cc1OC (stereo unspecified) | -0.1% | -23.1% | 9.28µM* | .
COc1ccccc1NC(=S)N1CCCCCC1 | -0.4% | 26.6% | -3.1% | 0.7%
Cc1cc(C[n+]2ncsc2N)c2ncccc2c1 | -1.9% | -35.9% | -90.0% | -0.5%
COc1ccc(OC)c(C2C(C(C)=O)=C(C)Nc3ncnn32)c1 (stereo unspecified) | 1.3% | 16.5% | 229.3% | 4.9%
O=C(CCNS(=O)(=O)c1ccc(Cl)cc1)N1CCCCCC1 | -3.6% | 8.4% | 11.7µM* | 9.0%
O=C1CCC(=O)N1c1ccc(-c2nc3ccccc3s2)cc1 | -1.5% | i | 40.6% | -2.5%
COc1cc(CN(C)CC2CCCN(CCc3ccccc3F)C2)cc(Cl)c1OC (stereo unspecified) | 2.5% | 13.1µM* | 9.28µM* | -8.6%
COc1ccccc1CNC(=O)CN(C)CC(=O)Nc1ccccc1Br | -2.1% | . | . | .
Cc1ccc(C)c(CN2CCC(CNC(=O)Nc3ccc(Br)cc3F)CC2)c1 | -2.4% | 13.1µM* | -13.1% | -0.2%
CC(C)N1CC=C(c2c[nH]c3ccccc23)CC1 | 2.8% | 1.04µM* | ? | 9.4%
COc1ccc(C(=O)C(CN2CCCC2)c2ccccc2)cc1 (stereo unspecified) | -31.8% | 13.1µM* | 3.6% | -42.1%
COc1ccc2cc(CO)n(C)c2c1 | -6.3% | 11.7µM* | ? | .
O=C1N(Cc2cccc(Cl)c2)C[C@@H]2C[C@@H](c3cccn3-c3ccccn3)N3CCC[C@@]123 | -0.7% | 11.7µM* | ? | 5.0%

Bioassay records: PubChem, National Center for Advancing Translational Sciences (NCATS)
